The list is not random: actives were taken first. Their share in the collection is about 8.1%.
Hedgehog inh – Hedgehog pathway signaling inhibitors, primary screen, luminescence, Shh-LIGHT2 cells, Gli-luciferase | Shh-LIGHT2 Gli-luciferase reporter, 30 h | inhibition, % (test concentration not listed) | actives 2.1% (n = 22,000) | AID 2313, 2010;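 active = mean inhibition across valid replicates above about 65%, limit read from the data; inconclusive = mean under the limit, yet half or more replicates past it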;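 note: pathway switched on by Shh-conditioned medium diluted 1 in 25 in low serum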
PD-1 reverse act – activators reversing PD-1 mediated T-cell inhibition, primary screen, luminescence, primary human CD4 T cells, PD-L1 beads | AID 2316, 2010 | activation, % (test concentration not listed) | CellTiter-Glo 96 h | 29,000 tested, under 10 active; call rule not given here
MITF inh – inhibitors of MITF, primary screen, MITF inhibitor project, cell-based, luminescence; inhibition, % (concentration not given with the values); AID 2240, 2010; actives 0.28% (n = 37,000); TRPM1 promoter luciferase, 24 h; in the data active = inhibition above about 85%; inconclusive = no clear call, values can overlap the other calls; inactive = below about 68%;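 note: human melanocyte line stably carrying TRPM1 promoter luciferase reporter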
NOMO-1 viab – NOMO-1 AML cell viability reduction, primary screen, STK33 inhibitor project, CellTiter-Glo luminescence | NOMO-1 AML viability, 72 h | inhibition, % (no concentration beside the values) | actives 7.5% (n = 37,000); in the data active = inhibition above about 80%; inconclusive = no clear call, values can overlap the other calls
Numbers stand for hits; – = inactive; ? = inconclusive; · = not tested or not shown.

SMILES	Hedgehog inh	PD-1 reverse act	MITF inh	NOMO-1 viab
C[C@H](CO)N1C[C@H](C)[C@H](CN(C)Cc2ccc(C(=O)Nc3ccccc3N)cc2)Oc2c(NC(=O)Nc3ccc(F)cc3)cccc2C1=O	·	–	–	97.1
O=C1C(c2c(O)[nH]c3ccccc23)=Nc2ccccc21	–	–	–	–
C[C@H]1CN([C@@H](C)CO)C(=O)c2cccc(NC(=O)Nc3ccc4c(c3)OCO4)c2O[C@H]1CN(C)Cc1ccc(C(=O)Nc2ccccc2N)cc1	·	–	–	140
C[C@@H]1CN([C@H](C)CO)C(=O)Cc2cc(NC(=O)Cc3ccccc3)ccc2O[C@H]1CN(C)Cc1ccc(C(=O)Nc2ccccc2N)cc1	·	–	–	–
O=C1Nc2ccccc2/C1=C\c1c(Cl)[nH]c2ccccc12	–	–	–	97
Nc1nc(Cl)nc2c1ncn2C1OC(CO)[C@H](O)[C@H]1F (stereo partly specified)	–	–	–	97
CC1CC(=O)C2=C(C1)C(Cl)C(O)C1(O)C2C(=O)c2cccc(O)c2C1O (stereo unspecified)	–	–	–	101
C[C@H]1CN([C@@H](C)CO)C(=O)c2cc(NC(=O)Cc3ccccc3)ccc2O[C@H]1CN(C)Cc1ccccc1	·	–	–	–
O=c1c(-c2ccc(O)cc2)coc2cc(O[C@@H]3O[C@H](CO)[C@@H](O)[C@H](O)[C@H]3O)cc(O)c12	–	–	–	96
C[C@H](CO)N1C[C@H](C)[C@H](CN(C)Cc2ccncc2)Oc2ccc(NC(=O)Nc3ccc(C(F)(F)F)cc3)cc2CC1=O	–	–	–	126
Cc1ccc(NC(=O)c2ccc(OC(=O)CN3C(=O)c4ccccc4C3=O)cc2)cc1	·	·	–	–
C[C@H](CO)N1C[C@H](C)[C@H](CN(C)C(=O)Nc2ccc(F)cc2)Oc2c(NC(=O)Nc3ccc(C(F)(F)F)cc3)cccc2C1=O	–	–	–	103
C[C@@H]1CN([C@@H](C)CO)C(=O)c2cccc(NS(=O)(=O)c3ccc(F)cc3)c2O[C@H]1CN(C)Cc1ccc(C(=O)Nc2ccccc2N)cc1	·	–	–	–
C[C@H]1CN([C@@H](C)CO)C(=O)c2cc(NC(=O)Nc3ccc(F)cc3)ccc2O[C@H]1CN(C)Cc1ccc(C(=O)Nc2ccccc2N)cc1	·	–	–	?
CC(C)NC(=O)N(C)C[C@@H]1Oc2c(NC(=O)c3ccc(-c4nccs4)cc3)cccc2C(=O)N([C@H](C)CO)C[C@H]1C	–	–	–	–
COc1cccc(C(=O)NC(c2ccc(Cl)cc2)c2c(O)ccc3ccccc23)c1 (stereo unspecified)	·	–	102	108
CCCc1ccc(O)c(N)c1	–	–	–	124
C=C1C(=O)O[C@@H]2[C@H]3C(=C)[C@@H](O[C@@H]4O[C@H](CO)[C@@H](OC(=O)/C=C/c5ccc(O)c(O)c5)[C@H](O)[C@H]4O)C[C@H]3C(=C)C[C@@H](O)[C@@H]12	–	·	·	·
C[C@H]1CN([C@@H](C)CO)C(=O)c2cc(NC(=O)Nc3ccccc3)ccc2O[C@H]1CN(C)Cc1ccc2c(c1)OCO2	·	–	–	92
NCCOc1ccc(Cl)cc1	?	–	–	111
Cc1cc(C(=O)Nc2cccc3c2O[C@H](CN(C)C(=O)Nc2ccc(C(F)(F)F)cc2)[C@H](C)CN([C@@H](C)CO)C3=O)n(C)n1	–	·	–	–
CC1=CC(C)(C)N2C(=O)C(=O)c3cc(OC(=O)CN4C(=O)c5cccc6cccc(c56)C4=O)cc1c32	·	–	–	119
C[C@H]1CN([C@@H](C)CO)C(=O)c2cccc(NC(=O)Nc3cccc4ccccc34)c2O[C@H]1CN(C)C(=O)Nc1ccc(F)cc1	–	–	–	87.2
CCOC(=O)c1cc2c(oc1=O)c(I)cc1oc3c(c12)CCCC3	–	–	–	–
C[C@H](CO)N1C[C@H](C)[C@@H](CN(C)Cc2ccc(C(=O)O)cc2)Oc2ccc(NC(=O)Nc3ccc(C(F)(F)F)cc3)cc2C1=O	·	–	–	–
SMILES	Hedgehog inh	PD-1 reverse act	MITF inh	NOMO-1 viab
C[C@@H]1CN([C@@H](C)CO)C(=O)c2cccc(NC(=O)Nc3ccccc3)c2O[C@H]1CN(C)Cc1ccc2c(c1)OCO2	–	–	–	89
C[C@@H]1CN([C@H](C)CO)C(=O)c2cccc(NC(=O)Nc3ccc4c(c3)OCO4)c2O[C@@H]1CN(C)Cc1ccc(C(=O)Nc2ccccc2N)cc1	·	–	–	140
C[C@@H]1CCCCO[C@H](CN(C)S(=O)(=O)c2ccc(F)cc2)[C@@H](C)CN([C@H](C)CO)C(=O)c2cc(NC(=O)Nc3ccc4c(c3)OCO4)ccc2O1	–	·	–	–
C[C@@H]1CN([C@@H](C)CO)C(=O)c2cccc(NS(=O)(=O)c3ccc(Cl)cc3)c2O[C@@H]1CN(C)Cc1ccc(-c2ccccc2)cc1	?	–	–	115
C[C@@H]1CCCCO[C@H](CN(C)C(=O)Cc2ccccc2)[C@@H](C)CN([C@H](C)CO)C(=O)c2cc(NC(=O)Nc3ccc4c(c3)OCO4)ccc2O1	–	–	–	–
Cc1noc(C)c1NC(=O)Nc1ccc2c(c1)CC(=O)N([C@H](C)CO)C[C@H](C)[C@H](CN(C)Cc1ccc(C(=O)Nc3ccccc3N)cc1)O2	·	–	–	137
C[C@H](CO)N1C[C@H](C)[C@H](CN(C)C(=O)Nc2ccc(C(F)(F)F)cc2)Oc2c(NC(=O)Nc3cccc4ccccc34)cccc2C1=O	–	–	–	101.7
COc1ccc(S(=O)(=O)Nc2ccc3c(c2)C(=O)N([C@@H](C)CO)C[C@@H](C)[C@H](CN(C)Cc2ccc(Cl)c(Cl)c2)O3)cc1	·	–	–	118
N#Cc1cc2c(nc1SCC(=O)Nc1cccc(F)c1)CCCC2	·	·	–	92
C[C@H]1CN([C@@H](C)CO)C(=O)c2cc(NC(=O)Nc3ccc4c(c3)OCO4)ccc2O[C@@H]1CN(C)Cc1ccc2c(c1)OCO2	–	–	–	–
C[C@@H]1CN([C@@H](C)CO)C(=O)c2cc(NC(=O)Nc3ccc(F)cc3)ccc2O[C@H]1CN(C)S(=O)(=O)c1ccc(F)cc1	–	–	–	–
COc1ccc(NC(=O)Nc2cccc3c2O[C@H](CN(C)Cc2ccccc2)[C@@H](C)CN([C@@H](C)CO)C3=O)cc1	–	–	–	–
CC(C)NC(=O)Nc1ccc2c(c1)CC(=O)N([C@@H](C)CO)C[C@@H](C)[C@@H](CN(C)Cc1ccc(C(=O)Nc3ccccc3N)cc1)O2	·	–	–	107
C[C@@H]1CCCCO[C@H](CN(C)S(=O)(=O)c2cn(C)cn2)[C@@H](C)CN([C@H](C)CO)C(=O)c2cc(NC(=O)NC3CCCCC3)ccc2O1	–	–	–	–
COc1ccc([N+](=O)[O-])cc1NC(=O)CN(c1ccc(F)cc1)S(C)(=O)=O	·	–	–	–
COc1cc([C@@H]2c3cc4c(cc3C(OC3O[C@@H]5COC(C)O[C@H]5[C@H](O)[C@H]3O)C3COC(=O)[C@@H]32)OCO4)cc(OC)c1O (stereo partly specified)	–	·	–	101
COc1ccc(C(C)NC(=O)c2cc(-c3ccccn3)nc3ccc(Br)cc23)cc1OC (stereo unspecified)	·	·	–	90
